Experimental data reported in PubChem BioAssay (NCATS).
Records with an inconclusive call do not appear. A call without a number means that no potency is given here. The source made the active and inactive calls. The call rests on the fitted dose curve; in most records, active means well fitted inhibition curve with a large enough effect; inconclusive means small, poorly fitted or top-dose-only effect; inactive means no such curve, though single readings can be large or run the other way. Square brackets hold non-standard residues; d marks the D form. Peptide text beside a SMILES is read from it. * marks the point of attachment. ξ: configuration not given here. Hexanoyl = CCCCCC(=O)*; ξL = CC(C)CC(N)C(=O)O

Experiment: qHTS for ATAD5 Antagonist screened against the NCATS CANVASS Library (AID 1347370); further: nearly all actives have a fitted effect of over 65% in size
Settings: HEK293T-ATAD5-luc, 5-FUrd stimulated, luminescence, 16 h; series mostly up to 46.1 µM
Summary of the method: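 HEK293T-ATAD5 luc reporter, 2000 cells/well; 5hr attach; cpd + 10 uM 5-FUrd; 16hr 37C, 5% CO2. Readouts: CellTiter-Fluor fluorescence (1hr), then Amplite luciferase luminescence (30min RT).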
Potency means the concentration at half of the fitted maximal effect.

SMILES | Potency
CC(=O)N[C@H](C)c1nc(/C=C/C=C/C(=O)CC2CC(=O)CC[C@]2(C)O)cs1 (stereo partly drawn) | inactive
CN1C(=O)C(=O)N2C(=C[C@]3(c4c[nH]c5ccccc45)c4ccccc4N[C@H]23)C1=O | inactive
CN1CC[C@]23c4ccccc4N[C@H]1[C@]21CCN(C)[C@H]3Nc2ccccc21 | inactive
C/C=C1/C2=CCCN3C(=O)O[C@H]([C@H]1O)[C@H]23 | inactive
O=C1CC(c2ccc(O)cc2)Oc2ccccc21 (stereo not drawn) | inactive
COc1c(O)cc(O)c2c(=O)cc(-c3ccccc3)oc12 | inactive
COC1C(C)OC(OCC23C[C@@H]4[C@H](C)CC[C@H]4C4(C=O)CC2C=C(C(C)C)C34C(=O)O)[C@@H](O)[C@H]1O (stereo partly drawn) | inactive
CN1CC[C@@]2([C@@]34CCN(C)[C@@H]3Nc3ccccc34)c3ccccc3N[C@@H]12 | inactive
CC[C@@H](C)[C@H]1NC(=O)C(CC(C)C)NC(=O)[C@@H](CC(C)C)NC(=O)[C@H](Cc2c[nH]c3ccccc23)NC(=O)CNC(=O)[C@@H](CC(N)=O)NC1=O (stereo partly drawn) (cyclo(GW[dL][ξL][dI][dN])) | inactive
Cc1cc(O)cc2c1C(=O)c1c(O)cc(O)cc1C2=O | inactive
C=C(Cl)[C@](Cl)(CBr)CC[C@@H](Br)C(C)(C)Cl | 23.4 µM (active)
C=C(C)C(=O)O[C@H]1C[C@@]2(C)OC(=CC2=O)/C(C)=C\[C@H]2OC(=O)C(=C)[C@H]12 | 2.95 µM (active)
C=C[C@]1(C)CC[C@@H]([C@H](C)C(=O)CC=C(C)C)O1 | inactive
CC[C@@H]1C[C@@]2(CC)OC(=O)[C@@]3(CC)[C@H](CC)[C@@H]1[C@@H]23 | inactive
[C-]#[N+][C@@]12C(=O)[C@@H]3[C@@H](O[C@@]4(C(=O)N(C)c5cccc1c54)C3(C)C)C(=O)[C@@]2(C)C=C | inactive
COC(=O)c1cccc2oc(-c3cccc4oc(-c5c(C)cccc5O)nc34)nc12 | 8.31 µM (active)
C[C@@]12CCC[C@@](C)(C(=O)OP(=O)(O)OC[C@H]3O[C@@H](n4cnc5c(N)ncnc54)[C@H](O)[C@@H]3O)[C@H]1C[C@@H](O)[C@@]13C[C@@H](CC[C@@H]21)[C@](C)(O)C3 | inactive
CCC(C)=C1OC(=O)[C@H](C)[C@H](O)[C@H](Cc2cccnc2)NC(=O)C(NC(=O)c2ncccc2O)C(C)OC1=O (stereo partly drawn) | inactive
C[C@@]12CCC[C@@](C)(C(=O)O)[C@H]1CC[C@@]13C[C@@H](CC[C@H]12)[C@](C)(O)C3 | inactive

SMILES | Potency
O=C1OC(CCO)c2cccc(O)c21 (stereo not drawn) | inactive
C=C1C[C@]23C=CC(=O)[C@@](C)(CCCC(C)C(=O)N[C@@H](CO)C(=O)O)[C@@H]2C[C@@H]1CC3 (stereo partly drawn) | inactive
COc1cc2ccc(=O)oc2c(O)c1O[C@@H]1O[C@H](CO)[C@@H](O)[C@H](O)[C@H]1O | inactive
C/C(=C\[C@@H](C)CC/C=C/CC/C=C/C(=O)O)[C@@H](O)[C@H](C)C(=O)CCCC1CC(=O)NC(=O)C1 | inactive
CO[C@@H](C[C@@H](C)[C@@H](O)/C=C/C=C/CNC(=O)C(C)(C)[C@H](O)\C(C)=C/C=C\C=C\Cc1cnco1)[C@]1(O)[C@@H](C)C(=O)N(C)[C@@]12COC2=O | inactive
O=C1CC(c2ccc(O)cc2)Oc2cc(O)cc(O)c21 (stereo not drawn) | inactive
O=C1CC(c2ccc(O)cc2)Oc2cc(O)ccc21 (stereo not drawn) | inactive
CN1CC[C@@]23c4ccccc4N[C@@H]1[C@@]21CCN(C)[C@@H]3Nc2ccccc21 | inactive
C[C@@]12CCC[C@@](C)(C(=O)O)[C@H]1C[C@@H](O)[C@@]13C[C@@H](CC[C@@H]21)[C@](C)(O)C3 | inactive
O=Cc1ccc2n1C[C@]1(OC2)O[C@H](CO)[C@@H](O)[C@@H]1O | inactive
C=C[C@@]1(C)CC[C@@H]([C@H](C)C(C)=O)O1 | inactive
C/C=C(/CO)C(=O)O[C@@H]1[C@H](O)[C@@H](C(=O)OC)O[C@@H]2C[C@H]3OC(n4cnc5c(N)ncnc54)[C@H](OC)[C@H]3O[C@@]12O (stereo partly drawn) | inactive
C/C=C/[C@H]1[C@H]2C(=O)c3c(O)c(C)c(O)c(C)c3[C@]1(C(=O)O)C(=O)C=C2C | inactive
C[C@@]12C[C@@H](C[C@@H]3C(=O)O[C@@H](c4ccoc4)[C@H](OC(=O)c4ccccc4)[C@@H]31)OC2=O | inactive
C=C1CCC2C(C)(C(=O)O)CCC(CC/C(C)=C/C(=O)NC(CCC(N)=O)C(=O)O)[C@@]2(C)C1 (stereo partly drawn) | inactive
C=C1[C@@]2(C)CC3C4(C)CCC(O)C(C)(C)C4CCC3(C)[C@]1(C(=O)OC)C(=O)C(C)(O)C2=O (stereo partly drawn) | inactive
CC(C)=CCC[C@]1(C)[C@H]2CC(=O)[C@@]3(CO3)[C@@H]1C2 | inactive
CCCCCC(=O)N[C@@H](CC(C)C)C(=O)N[C@H](C=O)CCC(=O)O (Hexanoyl-Leu-Glu-aldehyde) | inactive
CC1(C)CC[C@]2(CO)CC[C@]3(C)C(=CCC4[C@@]5(C)CC[C@H](O)C(C)(C)C5CC[C@]43C)C2C1 (stereo partly drawn) | inactive
